Measured values from the supplement of paper PMC6555819.

Legend:
Test in all cases: PBM binding z-score (relative to random genomic background probes); higher = stronger binding; sequences stand for … in GC…GCGATTGACAGCGTAGAATGAAGG
[1] = tested on: RARb homodimer (NR concentration 270 nM)
Outline: (§1)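 Ligand-free nuclear receptor dimers were applied to custom Agilent 4×180K protein-binding microarrays whose double-stranded probes carried direct-repeat seeds, single-nucleotide variants, half-site ablations and random human genomic background sequences in 34-nt variable regions. Incubation lasted 1 h. Binding z-scores were computed against the random background probes from regression-normalized fluorescence.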

[2] = tested on: RARg:RXRa (NR concentration 270 nM, RXRa partner concentration 90 nM)
Outline: as §1

[3] = tested on: RARg homodimer (NR concentration 270 nM)
Outline: as §1

[4] = tested on: RXRa DBDmut IVT, anti-RXR (DBD mutation: RXRa K156A/R161A, NR concentration 90 nM)
Outline: as §1

[5] = tested on: RXRa homodimer (NR concentration 180 nM)
Outline: as §1

[6] = tested on: THRa:RXRa (NR concentration 90 nM, RXRa partner concentration 90 nM)
Outline: as §1

[7] = tested on: THRa homodimer (NR concentration 90 nM)
Outline: as §1

[8] = tested on: VDR homodimer (NR concentration 270 nM)
Outline: as §1

Sequence	PBM binding z-score [1]	PBM binding z-score [2]	PBM binding z-score [3]	PBM binding z-score [4]	PBM binding z-score [5]	PBM binding z-score [6]	PBM binding z-score [7]	PBM binding z-score [8]
TCTAGCAGGCCTGAGGGTCACTCAAGAGGTACGG	2.52	2.29	1.53	0.198	2.59	1.75	-0.278	0.36
TCTTGTAGATCAAGCAGGTTAAGAAGGCCTGAGT	0.0999	-0.137	-0.293	0.295	0.317	0.354	-0.512	0.00431
CCTAGTTGCTCAAGGTCACACACGCTATAGGTAC	4.14	4.56	4.78	2.19	4.8	4.05	4.51	4
CCTACTGGGCCATTCAGAGATCATTGATCATATG	-0.395	-0.116	0.345	-0.0997	-0.144	-0.209	-0.607	-0.171
TAGCCTAGGTCATTGAGCCAGTATAGTACGCATC	2.68	3.9	4.06	1.72	2.9	2.79	0.737	1.03
CATACATGGTCAGCTAGGCCAGAGTAGGGACGGC	0.263	0.156	0.731	-0.604	0.103	-0.289	-0.393	-1.02
ATCTCTCGGTAACAAGTTCAGTGAAAGAGAGGAC	1.84	0.867	1.2	0.226	0.539	0.976	0.753	2.29
TGTCAAAGTACAAAGGTAACGTAAGTATCCACAC	1.01	1.41	1.32	0.417	0.984	1.33	-0.416	0.229
GGAACGAGGGCAATGTTGATAGCATCTGTCGACG	0.983	1.08	1.66	1.93	0.843	0.966	-0.016	0.72
TCTAGCAGGCCAGCGGGTCACTCAAGAGGTACGG	2.01	2.14	1.56	0.000361	1.77	1.42	-0.34	-0.133
CCTATTAGTTGACCATAAGGGCTACCGAAGCTCG	1.04	0.591	0.633	0.659	0.214	0.318	0.305	0.787
TCTATTAGTTGATTAGGGCAACCAAAACAGCGGA	0.623	0.694	0.677	0.92	0.57	0.825	0.291	0.358
TCATATAGGTAAACATGTGAAAGTCCGTAAGTTA	0.34	0.489	0.354	1.66	1.06	0.435	0.267	0.405
CCAGAGAGGTGAGAAGGTAACTCAGCCTCGATTA	1.31	1.52	1.22	0.0821	1.05	1.19	0.396	0.477
TCAGACAGGTGAAGGTAACTAAGGTACGCAGTCG	0.841	0.733	0.744	1.14	1.05	1.43	0.595	-0.102
CATGCAGGGTCAGCTAGGCCAGAGTAGGGACGGC	3.19	4.53	5.06	1.71	4.75	3	0.624	1.16
TCGAGTAGGTTAGGGGCATTGAGAATGGCGTCGA	0.964	0.14	0.129	0.205	0.572	0.83	0.383	0.492
CCACGGAGGACAACAGGAGGTCAGAGCTGCCAGA	3.72	3.61	3.45	0.466	2.08	2.8	1.28	1.48
TAGCCTAGGTCGTTGGGCCAGTATAGTACGCATC	0.513	0.529	0.698	0.311	0.61	0.621	0.0467	0.0773

Sequence	PBM binding z-score [1]	PBM binding z-score [2]	PBM binding z-score [3]	PBM binding z-score [4]	PBM binding z-score [5]	PBM binding z-score [6]	PBM binding z-score [7]	PBM binding z-score [8]
CGAACTAGGTAATTGACAGGACAGTGAATAGTAA	0.027	0.00313	0.198	0.0767	-0.137	0.166	-0.0579	-0.054
AGTCAAAGCTCACTAGGTAACGTAAGATTCAGCT	-0.396	-0.184	-0.065	-0.217	0.00455	0.131	-0.137	-0.474
ACTTACGGGCCAACGAGGTTATAGCACGCGTATA	1.08	0.977	0.949	0.889	1.01	1.76	0.399	1.31
CGTCGAAGGTCAAAGGTCAGTGAAGAGATGACGG	5.17	8.72	7.78	3.05	9.99	4.58	0.832	2.54
AGAATGAGGTTTTTAAGATCAGGGAATTGCGGTC	-0.159	-0.0419	-0.355	0.351	0.0313	0.216	-0.0732	-0.068
ATACCAAGGTGATCGTGAGGTCGTTGATACTAAC	1.73	2.06	1.03	0.728	1.38	3.4	2.63	2.83
ATATGTAGGTTAGCTGGGGTCATCCAGACTAGGC	4.24	4.41	3.52	1.31	5.97	5.2	3.24	4.34
ACTATCAGTTGAGACGAGGGCAACCGATAGGTTG	1.12	0.732	0.78	0.39	0.625	2.59	0.179	0.822
CGAACTAGGTCATCCAGGACGGTGAATACATTGA	2.81	4.14	4.7	1.85	3.01	3.07	1.04	1.3
CCGACTGGGGCGGAAAGGTTACCATACCATCCGG	2.17	1.49	0.882	-1.21	1.76	1	-0.282	-0.201
GCATATAGGTAATACAAGGTGAAAGTGCGATTGT	0.903	0.659	0.584	0.39	0.992	4.13	1.19	0.133
GATACAGGGTCAGCTAGAGGCCAGAGCATGGAAA	3.06	6.77	4.51	1.31	4.26	3.01	0.132	0.805
CCTTACGGGTCACGAGGTTATAGCACGACGAGCG	4.07	6.25	5.47	1.53	6.87	3.69	1.09	2.03
TCGAATAGGTTACCAATGGGGCATTCAGCTTTCT	1.21	2.11	0.782	1.09	1.39	0.655	-0.381	-0.151
TCTATTAGTTGATTAAGGCAACCGAAACAGCGGA	-0.49	0.163	0.201	1.35	0.349	0.746	0.601	0.261
TAGCCTAGGCCAGATCGGGCCAGTATACGCTATA	-0.577	-0.451	-0.0912	-1.32	-0.625	0.522	-0.893	-0.924
TCATATAGGTAAATGCTAGGTGAAAGGCCGATCT	0.766	0.683	0.329	1.57	0.896	1.53	0.386	0.46
AGAATGAGGTTATACGTAGATAAGGGAAGAAAGT	0.654	1.77	1.26	1.23	2.29	2.11	0.472	0.781
TCATATAGGTAAAGATGAAAGTCGAACGATATGA	-0.846	0.547	0.586	0.337	0.56	-0.225	-1.11	-0.391

Sequence	PBM binding z-score [1]	PBM binding z-score [2]	PBM binding z-score [3]	PBM binding z-score [4]	PBM binding z-score [5]	PBM binding z-score [6]	PBM binding z-score [7]	PBM binding z-score [8]
TTACCAGGGTGAAAGGTCGTTGATGCACGCCTTG	2.58	3.82	1.48	0.566	6.13	2.9	0.639	1.87
AGAACGAGGGCACGCTGAGTGGATAGCAGAGTAG	0.942	1.87	2.16	1.48	1.47	1.66	-0.0727	0.664
AAAATGAGGTTATACGTAGATCAGGGAAGAAAGT	0.619	1.88	1.14	1.93	2.37	2.24	0.727	1.13
GCGTGTAGATCAAGGTTAAGAAAGACTAAGCTAA	0.225	0.354	0.289	-0.253	0.772	1.54	-0.256	-0.286
CAAACTAGGTCAAGAGGTCAAAGCCCGCTTCCCG	5.64	8.19	7.34	2.92	7.83	4.46	2.47	3.87
CCATACGGGTCACTCCAGGTTATAGCATCGGAGT	2.96	4.24	3.85	0.942	4.03	5.15	0.591	1.76
TAGCCTAGGTCATTGGGCCAGTAGAGTACGCATC	3.11	3.83	4.04	1.34	2.79	2.88	0.722	1.3
CGAACGAGGGCATGAGTTGAAAGCAAATGCCGAT	0.836	1.52	1.57	2.22	1.19	1.37	-0.313	1.57
CCTACTGGGACAAAGGTCATTGATTCCAATGCTC	4.66	5.3	4.6	1.83	5.76	3.57	1.25	2.94
CGAACTAGCTCAGAACAGGACAGTGAAGGATGAT	-0.0575	-0.313	0.137	0.021	-0.191	-0.173	-0.29	-0.0975
CGAACTAGGTCACAACAGGACAGTGAAGGATGAT	3.02	4.09	4.79	1.63	2.91	4.09	1.16	0.27
TCTATTAGTTGATTAGGGCAACAGAAACAGCGGA	0.664	0.691	0.686	0.926	0.691	0.607	0.289	0.253
GGAACGAGGGCAAAGTTGATACCATCTGTCGACG	1.63	2.14	2.02	2.79	2.18	1.47	0.0828	2.09
AGAATGACGTTACCAAAGATCAGGGAAACGCTTG	-0.559	0.085	0.256	-0.636	0.0989	-0.427	-0.611	0.0201
TCATATAGTTAAATGCTAGGTGAAAGTCCGATCT	0.141	0.1	0.364	1.68	0.476	0.852	0.605	0.158
ATATGTGGGTTAAGGGTCATTCAGGTTGGTTCGC	3.84	4.83	3.59	2.43	6.27	3.62	2.41	4.82
TGTTAAAGTTCAAAGGTAACGTAAGTATCCACAC	3.61	5.89	5.47	4.41	6.91	3.42	0.278	2.82
CAAACTAGGTCAAGAGCTCAAAGTCCGCTTCCCG	2.98	3.82	4.02	1.34	2.39	2.73	0.891	0.0239
ATTGAAAGGTCGAGGTGAGTATAGAGAAAGGGAA	3.09	4.26	4.24	1.13	4.51	3.18	1.04	1.18
